Among the data in the OligoGym collection are sensor-assay potency score (higher = more potent) values, retold here.
Note: reference of the scale not given here.

One assay addresses F2R. Nature of the assay: pooled miR-30 sensor sort-seq; sequence = guide strand. To be noted: shRNA.
Take ACAAACAGCACATCTGCCGTGG: the sensor-assay potency score (higher = more potent) is -0.289.

As for TTTCATGGTCATTACCTCCTAG, the sensor-assay potency score (higher = more potent) amounted to 0.0335.

The sequence TTCAGGGCTAAACTCTACCAAC came in with a sensor-assay potency score (higher = more potent) of -1.3.

In the case of TAATAGCTGATCTTAAAGGGGA, the sensor-assay potency score (higher = more potent) is -0.239.

Turning to TTTCTGGCCAATCTGTGTCTGA, the sensor-assay potency score (higher = more potent) was -0.414.

The sequence TATCACATTCTGCTTTGCCAGT displayed a sensor-assay potency score (higher = more potent) of -0.848.

TTAATAACTTAAACCTTGCCGT gave a sensor-assay potency score (higher = more potent) of 0.203.

For TTACACATACATCACACTCTAT, the sensor-assay potency score (higher = more potent) is -0.0427.

TTACTTGCCATCAACTGCCCAC displayed a sensor-assay potency score (higher = more potent) of -0.043.

In turn, TTATTCAGGTTACTAGAGCAGG returned a sensor-assay potency score (higher = more potent) of -0.622.

TACACATACATCACACTCTATG yielded a sensor-assay potency score (higher = more potent) of -1.1.

The sequence TTGGCTTATGTGTACAGTGTGT showed a sensor-assay potency score (higher = more potent) of -0.314.

For a further assay, the target named is FABP1. The assay is described as above. To be noted: shRNA.
As for TTTGAAAGTTGTCACCAGTTTA, the sensor-assay potency score (higher = more potent) was -0.997.

TTCCGGCAGACCGATTGCCTTC returned a sensor-assay potency score (higher = more potent) of -1.36.

ACTGTCTTGACTTTCTCCCCTG registered a sensor-assay potency score (higher = more potent) of -0.45.

TGAACTTGAAGTGCTTCCCATT gave a sensor-assay potency score (higher = more potent) of -0.823.

Take TTTCCTGGCTCTGCAGTTGGTA: the sensor-assay potency score (higher = more potent) was -0.913.

On to TATTGTCACCTTCCAACTGAAC, for which the sensor-assay potency score (higher = more potent) was -1.49.

In the case of TCTTGAAGACAATGTCACCCAA, the sensor-assay potency score (higher = more potent) is 0.0461.

The sequence TTCCAACTGAACCACTGTCTTG registered a sensor-assay potency score (higher = more potent) of -1.23.

For TCGTTTTGGATCACTTTGGACC, the sensor-assay potency score (higher = more potent) is -1.43.

TTTGGATCACTTTGGACCCAGC gave a sensor-assay potency score (higher = more potent) of -1.41.

In turn, TTGTCTCCAGCTCACATTCCTC came in with a sensor-assay potency score (higher = more potent) of -1.37.

Sequence TTTTGGATCACTTTGGACCCAG came in with a sensor-assay potency score (higher = more potent) of -0.408.

Regarding TTCCTGGCTCTGCAGTTGGTAC, the sensor-assay potency score (higher = more potent) was -1.83.

TTGAAGACAATGTCACCCAATG had a sensor-assay potency score (higher = more potent) of -1.17.

Consider ATTCTCTTGAAGACAATGTCAC, for which the sensor-assay potency score (higher = more potent) is -0.0218.

In turn, TTGAGTTCGGTCACAGACTTGA registered a sensor-assay potency score (higher = more potent) of -0.0189.

The sequence TCCAACTGAACCACTGTCTTGA registered a sensor-assay potency score (higher = more potent) of -0.148.

In turn, TGAACCACTGTCTTGACTTTCT registered a sensor-assay potency score (higher = more potent) of -0.394.

Consider TTTTTGAAAGTTGTCACCAGTT, for which the sensor-assay potency score (higher = more potent) is -0.333.

TTTTGAAAGTTGTCACCAGTTT: the sensor-assay potency score (higher = more potent) is -0.569.

In turn, TTATTGTCACCTTCCAACTGAA gave a sensor-assay potency score (higher = more potent) of -0.686.

The sequence TTTATTGTCACCTTCCAACTGA gave a sensor-assay potency score (higher = more potent) of 0.758.

The sequence AACCACTGTCTTGACTTTCTCC gave a sensor-assay potency score (higher = more potent) of -0.372.

For a further assay, the target named is FABP9. Described as above. To be noted: shRNA.
As for TTCTTTTGATTGTTGTCTCTTT, the sensor-assay potency score (higher = more potent) was -0.11.

On to TTGATTGTTGTCTCTTTGCCAA, for which the sensor-assay potency score (higher = more potent) is -0.728.

As for TTTACTTTCCGGTTGTCTGCTG, the sensor-assay potency score (higher = more potent) amounted to 0.767.

For the sequence AACACTAATAGTTACTGTCGGT, the sensor-assay potency score (higher = more potent) was -0.48.

For TAGTGTCCTGGAAAGAACTTTC, the sensor-assay potency score (higher = more potent) is -1.06.
